A short description of assay [1]: AP1 Signaling Pathway (AID 357; active means well fitted curve in either direction with a large enough effect, not every such curve was filed as active;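 further: ME-180 reporter cells stimulated with EGF at its EC50 level; on the % scale 0 is the no-effect control and ±100 the full control effect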). In a few lines: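 Read-out was the 460nm/530nm emission ratio (excitation 405nm) after CCF4 loading for 2.5 hours at room temperature. Cells carried an AP-1-driven beta-lactamase reporter, were stimulated with EC50 EGF plus compound for 5 hours, and AC50 values came from titrations.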
Assay [2] concerns the target Cytochrome P450 1A2 (Homo sapiens) (UniProt P05177). As to the kind of experiment: p450-cyp1a2 (AID 410; calls by dose curve; further: potency means the concentration at half of the fitted maximal effect;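 on activity change, negative = inhibition: -100% = full effect of reference inhibitor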). An outline of the steps: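 20nM CYP1A2, 100uM Luciferin-ME (=Km), 100mM KPO4; cpd 10 min RT; +NADPH regen, 60 min RT; stop/detect 20 min; luminescence. Normalized to furafylline 57 uM = full inhibition.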
The nature of assay [3]: NFAT Signaling Pathway (AID 444; active means well fitted curve in either direction with a large enough effect, not every such curve was filed as active;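 further: carbachol stimulus at about its EC50 of 1 µM final; on the % scale 0 is the no-effect control and ±100 the full control effect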). The settings on record: Jurkat NFAT-bla M1, carbachol, beta-lactamase ratio, 5 h; at 17.2 µM (top of the series) unless noted. In a few lines:
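Read-out: CCF4 FRET ratio (460 nm/530 nm) after 1 h RT dye loading, used for %activity and AC50 from titration series. Cells: Jurkat NFAT-β-lactamase/M1 line, treated with compound plus 1 uM carbachol for 5 h, 37 °C.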

Assay [4] is described as follows: Stat Signaling Pathway (AID 446; active means well fitted curve in either direction with a large enough effect, not every such curve was filed as active;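 further: ME-180 cervical cancer cells given 40 pM IL-6 alongside compound; SIE-controlled beta-lactamase reporter measured as 460/530 nm FRET emission ratio; on the % scale 0 is the no-effect control and ±100 the full control effect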). An outline of the steps: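 Overnight-plated ME-180 cells bearing a STAT Inducible Element beta-lactamase reporter; 5 h co-exposure to compound and 40 pM IL-6; values normalized to 300 pM IL-6 and 125 nM JAK inhibitor controls.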
Assay [5] has as its target Glucocorticoid receptor (Homo sapiens) (UniProt P04150). As to the kind of experiment: GR-GFP Redistribution (AID 450;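 active means compounds whose dose series gives a full or clear partial fitted curve of increased nuclear translocation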; further: potency means the concentration at half of the fitted maximal effect). To be noted: U2OS GR-GFP nuclear translocation, laser cytometry, 2 h.
Assay [6] shares this target. As to the kind of experiment: GR-EFC Redistribution (AID 451; calls by dose curve; further: potency means the concentration at half of the fitted maximal effect). To be noted: CHO-K1 GR-EFC translocation, beta-gal luminescence, 2 h. An outline of the steps:
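Translocation of GR-ED fusion to nuclear EA restores b-gal, read by luminescence after 1 h room-temperature detection. Engineered CHO-K1 biosensor cells, 1,000/well, exposed 2 h at 37 C to titrations up to 46 uM final.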

Assay [7] addresses Mitogen-activated protein kinase 10 (Mus musculus) (UniProt Q61831). Nature of the assay: JNK3 AlphaScreen Assay (AID 530; active means well fitted curve in either direction with a large enough effect, not every such curve was filed as active;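 further: kinase came from lysate of stimulated human HepG2 cells; signal reports phosphorylation of biotinylated GST-cJun 1-79 at Ser73 with 10 µM ATP; on the % scale 0 is the no-effect control and ±100 the full control effect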). In a few lines:
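Kinase buffer: 20 mM Tris-HCl pH 7.6, 10 mM MgCl2, 1 mM DTT, 0.1 mM Na3VO4, 0.01% Tween-20; ATP 10 uM. Substrate biotin-GST-cJun(1-79), enzyme from activated HepG2 lysates. Detection by Ser73 phospho-antibody AlphaScreen.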
Background: In Alpha technology, singlet oxygen from a donor bead excites a nearby acceptor bead.

The target of assay [8] is 3',5'-cyclic-AMP phosphodiesterase 4B (Homo sapiens) (UniProt Q07343). Nature of the assay: qHTS Assay for Inhibitors of PDE-IV (AID 607; active means well fitted activation curve with a large enough effect in the main read-out, with a control signal flat, not every such curve was filed as active; further: % of control where 0% means no effect). In a few lines: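 Live HEK293 cells with a modified cyclic nucleotide-gated (CNG) channel report intracellular cAMP via membrane-potential dye fluorescence (ex 535/em 590 nm). Endogenous PDE-IV was targeted. Compounds were tested at up to 22.9 uM final; RO 20-1724 100 uM served as control.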

The nature of assay [9]: qHTS Assay for Lipid Storage Modulators (AID 1519; calls by dose curve). The settings on record: Drosophila S3 cells, BODIPY lipid droplet/cell ratio, laser cytometry, cells loaded with oleic acid; for activity change, negative = inhibition: at 25.7 µM (top of the series). In a few lines: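 Cells seeded at 5,000 per well were treated with compounds over a concentration series and loaded with oleic acid (400 uM, as added). Lipid droplet fluorescence (488 nm excitation, 500-530 nm channel) was read by laser-scanning cytometry and normalized to 20 uM Triacsin C.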

Assay [10] addresses Ubiquitin carboxyl-terminal hydrolase 1 (Homo sapiens) (UniProt O94782). Nature of the assay: Inhibitors of USP1/UAF1: Pilot qHTS (AID 504865).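 Further: rhodamine fluorescence freed from ubiquitin-rhodamine substrate followed over time; top concentration of the series differs between compounds; on the % scale 0 is the no-effect control and ±100 the full control effect; nearly all actives have a fitted effect of over 35% in size.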 In a few lines: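 1nM USP1/UAF1 + cpd, 15 min RT; start w/ Ub-Rho 150nM final; kinetic FL 480/540 nm, 6 reads q60 s. Buffer 50mM HEPES pH 7.8, 0.5mM EDTA, 1mM TCEP, 0.01% Tween-20, 0.1 mg/ml BSA.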
On the technique in general: In qHTS, concentration-response curves come from the screen itself.

The nature of assay [11]: S16 Schwann cell viability assay (CellTiter-Glo assay) (AID 624031).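 Further: native untransfected S16 rat Schwann cells; cellular ATP luminescence as a viability measure; plate controls were DMSO-treated cells for no effect and cell-free wells for full effect; nearly all actives have a fitted effect of over 70% in size.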 In a few lines:
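Parental S16 cells, 24 h compound, 37 °C. ATP-luminescence viability; DMSO = 0% activity, empty wells as reference; curves classified by fit quality and efficacy.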

The nature of assay [12]: S16 Schwann cell PMP22 intronic element firefly luciferase assay (AID 624032). Further: nearly all actives have a fitted effect of over 30% in size. Further: potency means the concentration at half of the fitted maximal effect.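 On activity change, negative = inhibition: plate controls were DMSO for no effect and PTC124 positive control mean for full effect.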 An outline of the steps:
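Luciferase reporter of PMP22 intronic-element expression in stably transfected S16 rat Schwann cells, read by ONE-Glo luminescence after 24 h compound exposure at 37 C. Activity scaled between DMSO (0%) and positive-control PTC124; concentration-effect curves quality-classified.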

Assay [13] can be described thus: qHTS profiling for inhibitors of Plasmodium falciparum proliferation (AID 504749).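 Further: 0% = DMSO vehicle and full inhibition = artemisinin control; nearly all actives have a fitted effect of over 60% in size.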 To be noted: P. falciparum in erythrocytes, SYBR Green DNA, 72 h, at 12.8 µM (top of the series). An outline of the steps:
(§1)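 In a 72 h erythrocytic culture (37 C, humidified, 5% CO2) at 2.5% hematocrit and 0.3% starting parasitemia, compounds were tested; SYBR Green I in detergent lysis buffer stained parasite DNA overnight.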

The subject of another assay is 3D7. Described as above. The settings on record: P. falciparum in erythrocytes, SYBR Green DNA, 72 h; series mostly up to 12.8 µM. An outline of the steps:
as §1

Another assay concerns AS120. The assay is described as above. To be noted: P. falciparum in erythrocytes, SYBR Green DNA, 72 h; series mostly up to 12.8 µM. In a few lines:
as §1

A further assay relates to ATS189. The assay is described as above. The settings on record: P. falciparum in erythrocytes, SYBR Green DNA, 72 h; series mostly up to 12.8 µM. An outline of the steps: as §1
The next assay deals with CP217. Described as above. To be noted: P. falciparum in erythrocytes, SYBR Green DNA, 72 h; series mostly up to 12.8 µM. An outline of the steps: as §1
The next assay relates to CP247. Described as above. The settings on record: P. falciparum in erythrocytes, SYBR Green DNA, 72 h; series mostly up to 12.8 µM. An outline of the steps:
as §1

The subject of the next assay is CP250. The assay is described as above. To be noted: P. falciparum in erythrocytes, SYBR Green DNA, 72 h; series mostly up to 12.8 µM. In a few lines:
as §1

The subject of the next assay is SC27B. The description is as above. To be noted: P. falciparum in erythrocytes, SYBR Green DNA, 72 h; series mostly up to 12.8 µM. In a few lines: as §1
Setting [14] is: measured here: cell count channel max response.
Where [15] appears, read: measured here: lipid channel max response.

Inconclusive results are not listed. Calls of active or inactive are those of the source. Unless noted, the call rests on the fitted dose curve; in most records, active means well fitted curve in the direction sought with a large enough effect; inconclusive means small, poorly fitted or top-dose-only effect, or another doubt; inactive means no such curve, though single readings can be large; an effect the other way counts as inactive or inconclusive.

Chain of Ubiquitin carboxyl-terminal hydrolase 1 (Homo sapiens) (O94782 whole entry, looked up): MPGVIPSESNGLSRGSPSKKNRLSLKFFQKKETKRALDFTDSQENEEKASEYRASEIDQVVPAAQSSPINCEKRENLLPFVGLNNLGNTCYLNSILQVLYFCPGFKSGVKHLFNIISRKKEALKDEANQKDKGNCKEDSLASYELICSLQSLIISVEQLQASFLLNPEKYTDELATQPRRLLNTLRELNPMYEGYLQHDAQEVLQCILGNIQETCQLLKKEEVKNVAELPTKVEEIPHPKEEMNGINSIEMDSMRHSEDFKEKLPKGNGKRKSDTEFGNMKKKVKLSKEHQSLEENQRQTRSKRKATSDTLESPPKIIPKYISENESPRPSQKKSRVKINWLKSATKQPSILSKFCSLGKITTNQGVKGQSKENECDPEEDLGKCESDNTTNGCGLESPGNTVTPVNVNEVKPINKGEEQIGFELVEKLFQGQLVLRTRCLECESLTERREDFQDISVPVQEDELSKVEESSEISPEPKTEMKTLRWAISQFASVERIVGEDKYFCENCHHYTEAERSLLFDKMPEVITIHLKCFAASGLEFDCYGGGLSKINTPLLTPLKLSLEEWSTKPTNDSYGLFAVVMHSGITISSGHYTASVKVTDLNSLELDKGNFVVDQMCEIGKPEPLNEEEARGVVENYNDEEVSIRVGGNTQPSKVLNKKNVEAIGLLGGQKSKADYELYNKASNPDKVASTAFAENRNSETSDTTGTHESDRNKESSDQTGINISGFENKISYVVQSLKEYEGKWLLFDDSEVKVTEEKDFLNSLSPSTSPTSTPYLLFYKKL
Chain of Glucocorticoid receptor (Homo sapiens) (P04150 whole entry, looked up): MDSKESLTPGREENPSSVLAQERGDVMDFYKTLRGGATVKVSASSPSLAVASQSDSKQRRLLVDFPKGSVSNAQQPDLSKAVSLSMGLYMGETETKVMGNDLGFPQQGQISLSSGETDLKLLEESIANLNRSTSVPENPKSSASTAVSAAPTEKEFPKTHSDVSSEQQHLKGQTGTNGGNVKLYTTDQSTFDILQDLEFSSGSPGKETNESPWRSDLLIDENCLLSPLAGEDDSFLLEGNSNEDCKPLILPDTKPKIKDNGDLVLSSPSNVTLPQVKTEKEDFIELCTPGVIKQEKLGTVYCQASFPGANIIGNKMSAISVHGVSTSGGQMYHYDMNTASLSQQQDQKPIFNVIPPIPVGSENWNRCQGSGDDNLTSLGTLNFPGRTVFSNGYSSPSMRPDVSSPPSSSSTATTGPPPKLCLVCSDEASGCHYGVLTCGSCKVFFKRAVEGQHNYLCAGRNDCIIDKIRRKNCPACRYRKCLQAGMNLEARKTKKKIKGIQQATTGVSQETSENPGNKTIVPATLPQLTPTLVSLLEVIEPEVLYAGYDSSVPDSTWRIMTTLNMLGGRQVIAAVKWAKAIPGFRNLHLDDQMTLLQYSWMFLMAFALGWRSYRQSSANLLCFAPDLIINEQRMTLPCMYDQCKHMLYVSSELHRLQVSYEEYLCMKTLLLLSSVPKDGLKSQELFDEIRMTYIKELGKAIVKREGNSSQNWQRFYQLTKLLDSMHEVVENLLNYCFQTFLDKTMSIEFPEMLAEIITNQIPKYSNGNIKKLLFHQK
Chain of 3',5'-cyclic-AMP phosphodiesterase 4B (Homo sapiens) (Q07343 whole entry, looked up): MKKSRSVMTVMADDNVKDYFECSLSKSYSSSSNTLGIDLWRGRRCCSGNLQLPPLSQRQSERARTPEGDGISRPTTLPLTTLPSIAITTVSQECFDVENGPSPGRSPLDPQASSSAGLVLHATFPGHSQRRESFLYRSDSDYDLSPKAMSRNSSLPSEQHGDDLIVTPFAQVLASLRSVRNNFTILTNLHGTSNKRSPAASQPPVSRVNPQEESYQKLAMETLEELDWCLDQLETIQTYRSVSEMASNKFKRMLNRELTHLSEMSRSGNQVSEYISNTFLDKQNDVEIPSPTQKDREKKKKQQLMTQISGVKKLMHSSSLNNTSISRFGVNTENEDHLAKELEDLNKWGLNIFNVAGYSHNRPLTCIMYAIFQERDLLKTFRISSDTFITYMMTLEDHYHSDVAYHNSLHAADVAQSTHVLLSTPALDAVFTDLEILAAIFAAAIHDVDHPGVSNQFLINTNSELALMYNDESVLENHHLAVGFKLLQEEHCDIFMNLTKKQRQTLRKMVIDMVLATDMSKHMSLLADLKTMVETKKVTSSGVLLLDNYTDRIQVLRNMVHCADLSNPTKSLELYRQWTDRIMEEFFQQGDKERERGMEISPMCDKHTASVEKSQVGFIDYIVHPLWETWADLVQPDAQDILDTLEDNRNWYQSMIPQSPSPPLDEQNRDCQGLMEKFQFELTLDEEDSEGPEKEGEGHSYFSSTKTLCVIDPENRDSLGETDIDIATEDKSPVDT
Chain of Cytochrome P450 1A2 (Homo sapiens) (P05177 whole entry, looked up): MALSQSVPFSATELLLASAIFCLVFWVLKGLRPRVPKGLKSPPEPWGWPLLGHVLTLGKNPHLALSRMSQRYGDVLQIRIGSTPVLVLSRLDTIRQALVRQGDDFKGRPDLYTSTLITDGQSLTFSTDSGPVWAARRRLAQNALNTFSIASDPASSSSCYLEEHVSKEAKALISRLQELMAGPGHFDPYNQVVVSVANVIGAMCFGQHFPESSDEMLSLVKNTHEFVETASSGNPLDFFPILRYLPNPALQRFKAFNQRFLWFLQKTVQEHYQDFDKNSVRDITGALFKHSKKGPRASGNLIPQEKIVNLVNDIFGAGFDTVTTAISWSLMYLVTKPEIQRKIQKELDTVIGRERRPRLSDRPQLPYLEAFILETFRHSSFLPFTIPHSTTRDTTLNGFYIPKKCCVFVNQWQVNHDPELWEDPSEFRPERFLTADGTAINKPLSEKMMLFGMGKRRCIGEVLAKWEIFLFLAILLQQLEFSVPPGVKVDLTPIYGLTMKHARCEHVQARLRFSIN

Regarding `C[C@H](N[C@@H](C)COc1ccccc1)[C@H](O)c1ccc(O)cc1`, the result in assay [1], in [4], in assay [8] and in [11] was inactive. Further, the Potency in assay [2] is 5.01 µM (active); in assay [5] it was > 20.6 µM (inactive); in [6] it was > 20.6 µM (inactive); in [12] it was 1.55 µM (active). Further, the results for the activity change, negative = inhibition in [3] and in [9] were -9.06% (inactive) and 0.23% (inactive), respectively. Further, the Potency entry (in assay [7]; in [10]; with 3D7; in the assay with AS120; in the assay on ATS189; with CP217) was “inactive” each time. Further, the Potency entry in the assay on CP247, in the assay on CP250 and with SC27B was “inactive” in each case. Besides, the max response in [9] (setting [14]) is -4.01%; in assay [9] (setting [15]), -3.47%. The activity, negative = inhibition in assay [13] (parasite line A) is 2.67% (inactive); in assay [13] (parasite line B), 10.2% (inactive).

As for `CO[C@H]1[C@@H](OC(N)=O)[C@H](O)[C@@H](Oc2ccc3c(O)c(NC(=O)c4ccc(O)c(CC=C(C)C)c4)c(=O)oc3c2C)OC1(C)C`, the call in [1], in [4], in assay [8] and in assay [11] was inactive. Further, the Potency result (in assay [2]; in assay [7]; in assay [10]; in assay [12]; in the assay on 3D7; in the assay with AS120) was “inactive” each time. Also, the Potency entry in the assay on ATS189, in the assay with CP217, in the assay on CP247, in the assay on CP250 and in the assay with SC27B was “inactive” in each case. Also, the activity change, negative = inhibition in assay [3] is -13.7% (inactive); in [9], -1.82% (inactive). Besides, the Potency in assay [5] and in [6] was > 20.6 µM (inactive) in each case. In addition, the max response in assay [9] (setting [14]) was -8.07%; in [9] (setting [15]), -8.17%. For the same molecule, the activity, negative = inhibition is 4.79% (inactive) in assay [13] (parasite line A) and -4.42% (inactive) in assay [13] (parasite line B).

Take `O=C1O[C@H](CN2CCOCC2)CN1/N=C\c1ccc([N+](=O)[O-])o1`: the molecule was called inactive in assay [1], in assay [4], in assay [8] and in assay [11]. The Potency entry (in assay [2]; in assay [7]; in assay [10]; in assay [12]; in the assay on ATS189; in the assay on CP217) was “inactive” throughout. Moreover, the Potency result in the assay with CP247, in the assay with CP250 and in the assay with SC27B was “inactive” throughout. Besides, the activity change, negative = inhibition was -16.1% (inactive) in [3] and -9.12% (inactive) in [9]. Also, the Potency in assay [5] and in assay [6] was > 20.6 µM (inactive) in each case. Moreover, the max response was -19.2% in assay [9] (setting [14]) and -26.5% in [9] (setting [15]).

As to `Cc1ccccc1N1C(=O)c2cc(S(N)(=O)=O)c(Cl)cc2N[C@H]1C`, the molecule was called inactive in assay [1], in assay [4] and in [8]. The Potency result in assay [2], in assay [7] and in [10] was “inactive” throughout. For the same molecule, the activity change, negative = inhibition in [3] was 1.02% (inactive); in [9] it was 0.988% (inactive). For the same molecule, the Potency in assay [5] and in [6] was > 20.6 µM (inactive) each time. The max response in [9] (setting [14]) was -3.14%; in [9] (setting [15]), -3.66%.

On to `CNc1ncnc2c1ncn2[C@@H]1O[C@H](CO)[C@@H](O)[C@@H]1O`, for which the outcome in assay [1], in [4] and in [8] was inactive. Moreover, the Potency entry in assay [2], in [7] and in [10] was “inactive” throughout. Moreover, the activity change, negative = inhibition is -5.4% (inactive) in [3] and -4.48% (inactive) in assay [9]. The Potency in assay [5] and in [6] was > 20.6 µM (inactive) in each case. The results for the max response in [9] (setting [14]) and in assay [9] (setting [15]) were -18.6% and -24.1%, respectively.

The values are drawn from PubChem BioAssay (NCATS).
